# In PubChem BioAssay (NCATS):
# Inconclusive results are not listed. A call without a number means that no potency is given here. Calls of active or inactive are those of the source. Calls follow the shape of the dose curve; as a rule, active = well fitted curve in the direction sought with a large enough effect; inconclusive = small, poorly fitted or top-dose-only effect, or another doubt; inactive = no such curve, though single readings can be large; an effect the other way counts as inactive or inconclusive.
# Legend:
# [1] = Quantitative High-Throughput drug screen in 47 multiple myeloma cell lines against the NCATS MIPE library collection: KHM11_PLB cell viability assay (AID 1918962); also: nearly all actives have a fitted effect of over 35% in size; also: potency is read from the fitted curve at half-maximal effect
# In short: (§1)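 Myeloma cell lines, 500 cells per well, exposed to MIPE 4.0 library compounds for 48 h at 37C, 5% CO2. Viability from ATP by CellTiter-Glo luminescence; normalised to DMSO (100%) and media-only (0%) wells.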
# [2] = Quantitative High-Throughput drug screen in 47 multiple myeloma cell lines against the NCATS MIPE library collection: JIM3_ECACC cell viability assay (AID 1918963; also: nearly all actives have a fitted effect of over 35% in size; also: potency is read from the fitted curve at half-maximal effect)
# In short: as §1
# [3] = Quantitative High-Throughput drug screen in 47 multiple myeloma cell lines against the NCATS MIPE library collection: JIM1_ECACC cell viability assay (AID 1918964; also: potency is read from the fitted curve at half-maximal effect)
# In short: (§2)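 Myeloma cells (500 per well) were exposed to MIPE 4.0 compounds by pin transfer and incubated 48 hours at 37C, 5% CO2. Viability was read as ATP by CellTiter-Glo luminescence, normalised to DMSO (100%) and media-only (0%) wells.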
# [4] = Quantitative High-Throughput drug screen in 47 multiple myeloma cell lines against the NCATS MIPE library collection: Karpas25_ECACC cell viability assay (AID 1918968; also: nearly all actives have a fitted effect of over 35% in size; also: potency is read from the fitted curve at half-maximal effect)
# In short: as §2
# [5] = Quantitative High-Throughput drug screen in 47 multiple myeloma cell lines against the NCATS MIPE library collection: KMS27_JCRB cell viability assay (AID 1918970); also: nearly all actives have a fitted effect of over 30% in size; also: potency is read from the fitted curve at half-maximal effect
# In short: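 Each line is seeded at 500 cells per well and treated with library compounds for 48 hours under 37 °C, 5% CO2. CellTiter-Glo is then added for 5 min at room temperature before median relative luminescence is recorded.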
# [6] = Quantitative High-Throughput drug screen in 47 multiple myeloma cell lines against the NCATS MIPE library collection: KMS12BM_JCRB cell viability assay (AID 1918971); also: nearly all actives have a fitted effect of over 35% in size; also: potency is read from the fitted curve at half-maximal effect
# In short: (§3)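 Approved and investigational drugs from MIPE 4.0 were added by pin tool to 500 cells per well. After 48 hours at 37C, ATP-based CellTiter-Glo luminescence indicated remaining viability.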
# [7] = Quantitative High-Throughput drug screen in 47 multiple myeloma cell lines against the NCATS MIPE library collection: KMS20_JCRB cell viability assay (AID 1918973); also: nearly all actives have a fitted effect of over 45% in size
# In short: as §2
# [8] = Quantitative High-Throughput drug screen in 47 multiple myeloma cell lines against the NCATS MIPE library collection: NCIH929_DSMZ cell viability assay (AID 1918978); also: nearly all actives have a fitted effect of over 35% in size; also: potency is read from the fitted curve at half-maximal effect
# In short: (§4)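 500 cells/well per myeloma line exposed to pinned MIPE 4.0 compounds for 48 h at 37 °C, 5% CO2. Viability read as ATP by CellTiter-Glo luminescence, normalised to DMSO-only (100%) and media-only (0%) wells.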
# [9] = Quantitative High-Throughput drug screen in 47 multiple myeloma cell lines against the NCATS MIPE library collection: OCIMY1_PLB cell viability assay (AID 1918979); also: nearly all actives have a fitted effect of over 35% in size
# In short: as §4
# [10] = Quantitative High-Throughput drug screen in 47 multiple myeloma cell lines against the NCATS MIPE library collection: MM1S_ATCC cell viability assay (AID 1918980); also: nearly all actives have a fitted effect of over 45% in size; also: potency is read from the fitted curve at half-maximal effect
# In short: as §4
# [11] = Quantitative High-Throughput drug screen in 47 multiple myeloma cell lines against the NCATS MIPE library collection: MM1R_ATCC cell viability assay (AID 1918981); also: nearly all actives have a fitted effect of over 35% in size; also: potency is read from the fitted curve at half-maximal effect
# In short: as §4
# [12] = Quantitative High-Throughput drug screen in 47 multiple myeloma cell lines against the NCATS MIPE library collection: INA6_PLB cell viability assay (AID 1918965; also: nearly all actives have a fitted effect of over 55% in size; also: potency is read from the fitted curve at half-maximal effect)
# In short: as §1
# [13] = Quantitative High-Throughput drug screen in 47 multiple myeloma cell lines against the NCATS MIPE library collection: JJN3_DSMZ cell viability assay (AID 1918966; also: nearly all actives have a fitted effect of over 50% in size; also: potency is read from the fitted curve at half-maximal effect)
# In short: as §2
# [14] = Quantitative High-Throughput drug screen in 47 multiple myeloma cell lines against the NCATS MIPE library collection: H1112_PLB cell viability assay (AID 1918967; also: nearly all actives have a fitted effect of over 30% in size; also: potency is read from the fitted curve at half-maximal effect)
# In short: as §2
# [15] = Quantitative High-Throughput drug screen in 47 multiple myeloma cell lines against the NCATS MIPE library collection: KMS26_JCRB cell viability assay (AID 1918975); also: nearly all actives have a fitted effect of over 45% in size; also: potency is read from the fitted curve at half-maximal effect
# In short: as §3
# [16] = Quantitative High-Throughput drug screen in 47 multiple myeloma cell lines against the NCATS MIPE library collection: KMS12PE_JCRB cell viability assay (AID 1918972); also: nearly all actives have a fitted effect of over 30% in size; also: potency is read from the fitted curve at half-maximal effect
# In short: as §1
# [17] = Quantitative High-Throughput drug screen in 47 multiple myeloma cell lines against the NCATS MIPE library collection: MMM1_PLB cell viability assay (AID 1918976)
# In short: as §4
# [18] = Quantitative High-Throughput drug screen in 47 multiple myeloma cell lines against the NCATS MIPE library collection: MOLP8_DSMZ cell viability assay (AID 1918977); also: nearly all actives have a fitted effect of over 45% in size; also: potency is read from the fitted curve at half-maximal effect
# In short: as §4
# [19] = Quantitative High-Throughput drug screen in 47 multiple myeloma cell lines against the NCATS MIPE library collection: Karpas417_ECACC cell viability assay (AID 1918961); conditions: Karpas417 myeloma viability, CellTiter-Glo ATP luminescence, 48 h; viability (% of DMSO): at 45.8 µM (top of the series)
# In short: as §1
compound,measurement,setting,value
CNC1CCCN(c2c(F)cc3c(=O)c(C(=O)O)cn(C4CC4)c3c2OC)C1 (stereo not drawn),Potency,[1],inactive
same,Potency,[2],inactive
same,Potency,[3],inactive
same,Potency,[4],9.35 µM (active)
same,Potency,[5],0.0209 µM (active)
same,Potency,[6],inactive
same,Potency,[7],inactive
same,Potency,[8],1.48 µM (active)
same,Potency,[9],inactive
same,Potency,[10],11.8 µM (active)
same,Potency,[11],inactive
CN(C)CCc1c[nH]c2ccc(CS(=O)(=O)N3CCCC3)cc12,Potency,[1],16.6 µM (active)
same,Potency,[2],inactive
same,Potency,[3],inactive
same,Potency,[12],0.0074 µM (active)
same,Potency,[13],inactive
same,Potency,[14],inactive
same,Potency,[5],23.5 µM (active)
same,Potency,[6],inactive
same,Potency,[15],inactive
same,Potency,[8],inactive
COCCCOc1cc(C[C@@H](C[C@H](N)[C@@H](O)C[C@H](C(=O)NCC(C)(C)C(N)=O)C(C)C)C(C)C)ccc1OC,Potency,[1],inactive
same,Potency,[2],inactive
same,Potency,[4],1.87 µM (active)
same,Potency,[16],inactive
same,Potency,[15],inactive
same,Potency,[8],inactive
same,Potency,[10],0.0743 µM (active)
CN(Cc1cc(Br)cc(Br)c1N)C1CCCCC1,Potency,[2],inactive
same,Potency,[14],inactive
same,Potency,[5],inactive
same,Potency,[16],inactive
same,Potency,[17],33.2 µM (active)
same,Potency,[18],inactive
same,Potency,[8],inactive
same,Potency,[10],inactive
CC(C)OC(=O)C(C(=O)OC(C)C)=C1SC=CS1,Potency,[2],inactive
same,Potency,[3],inactive
same,Potency,[13],inactive
same,Potency,[14],inactive
same,Potency,[6],14.8 µM (active)
same,Potency,[15],0.003 µM (active)
same,Potency,[8],inactive
same,Potency,[9],inactive
NC(=O)c1ccc2[nH]ccc2c1,Potency,[19],inactive
same,Potency,[2],inactive
same,Potency,[3],inactive
same,Potency,[12],inactive
same,Potency,[14],inactive
same,Potency,[4],inactive
same,Potency,[6],inactive
same,Potency,[15],inactive
same,Potency,[8],inactive
same,Potency,[9],inactive
Nc1nc(N)c2nc(CNc3ccc(C(=O)NC(CCC(=O)O)C(=O)O)cc3)cnc2n1 (stereo not drawn),Potency,[2],0.0418 µM (active)
same,Potency,[4],inactive
same,Potency,[15],0.0264 µM (active)
same,Potency,[18],inactive
same,Potency,[8],inactive
same,Potency,[10],0.0132 µM (active)
S=P(N1CC1)(N1CC1)N1CC1,Potency,[2],inactive
same,Potency,[13],0.0118 µM (active)
same,Potency,[4],inactive
same,Potency,[5],0.469 µM (active)
same,Potency,[16],inactive
same,Potency,[15],inactive
same,Potency,[10],18.7 µM (active)
same,Potency,[11],18.7 µM (active)
Oc1c(Cl)cc(Cl)c2cccnc12,Potency,[1],26.4 µM (active)
same,Potency,[2],9.35 µM (active)
same,Potency,[3],8.33 µM (active)
same,Potency,[12],16.6 µM (active)
same,Potency,[13],8.33 µM (active)
same,Potency,[14],11.8 µM (active)
same,Potency,[5],16.6 µM (active)
same,Potency,[6],4.69 µM (active)
same,Potency,[16],14.8 µM (active)
same,Potency,[15],14.8 µM (active)
same,Potency,[18],11.8 µM (active)
same,Potency,[8],10.5 µM (active)
same,Potency,[10],7.43 µM (active)
same,Potency,[11],11.8 µM (active)
CC(C)C1CCC(C(=O)N[C@H](Cc2ccccc2)C(=O)O)CC1 (stereo partly drawn),Potency,[1],inactive
same,Potency,[2],inactive
same,Potency,[3],inactive
same,Potency,[5],inactive
same,Potency,[7],inactive
same,Potency,[15],inactive
same,Potency,[8],inactive
same,Potency,[10],16.6 µM (active)
CCCCCCNC(=O)n1cc(F)c(=O)[nH]c1=O,Potency,[2],16.6 µM (active)
same,Potency,[12],11.8 µM (active)
same,Potency,[13],23.5 µM (active)
same,Potency,[14],5.26 µM (active)
same,Potency,[4],7.43 µM (active)
same,Potency,[6],4.69 µM (active)
same,Potency,[18],6.62 µM (active)
same,Potency,[8],11.8 µM (active)
same,Potency,[9],inactive
same,Potency,[10],20.9 µM (active)
same,Potency,[11],4.18 µM (active)
CCCN[C@H]1CCc2nc(N)sc2C1,Potency,[2],inactive
same,Potency,[3],inactive
same,Potency,[12],inactive
same,Potency,[13],inactive
same,Potency,[18],inactive
same,Potency,[9],inactive
same,Potency,[10],0.833 µM (active)
